{
  "source": "PubChem BioAssay (NCATS)",
  "key": {"[1]": {"target": "Lysine-specific demethylase 5B (Homo sapiens) (UniProt Q9UGL1)", "sequence (Q9UGL1 whole entry, looked up)": "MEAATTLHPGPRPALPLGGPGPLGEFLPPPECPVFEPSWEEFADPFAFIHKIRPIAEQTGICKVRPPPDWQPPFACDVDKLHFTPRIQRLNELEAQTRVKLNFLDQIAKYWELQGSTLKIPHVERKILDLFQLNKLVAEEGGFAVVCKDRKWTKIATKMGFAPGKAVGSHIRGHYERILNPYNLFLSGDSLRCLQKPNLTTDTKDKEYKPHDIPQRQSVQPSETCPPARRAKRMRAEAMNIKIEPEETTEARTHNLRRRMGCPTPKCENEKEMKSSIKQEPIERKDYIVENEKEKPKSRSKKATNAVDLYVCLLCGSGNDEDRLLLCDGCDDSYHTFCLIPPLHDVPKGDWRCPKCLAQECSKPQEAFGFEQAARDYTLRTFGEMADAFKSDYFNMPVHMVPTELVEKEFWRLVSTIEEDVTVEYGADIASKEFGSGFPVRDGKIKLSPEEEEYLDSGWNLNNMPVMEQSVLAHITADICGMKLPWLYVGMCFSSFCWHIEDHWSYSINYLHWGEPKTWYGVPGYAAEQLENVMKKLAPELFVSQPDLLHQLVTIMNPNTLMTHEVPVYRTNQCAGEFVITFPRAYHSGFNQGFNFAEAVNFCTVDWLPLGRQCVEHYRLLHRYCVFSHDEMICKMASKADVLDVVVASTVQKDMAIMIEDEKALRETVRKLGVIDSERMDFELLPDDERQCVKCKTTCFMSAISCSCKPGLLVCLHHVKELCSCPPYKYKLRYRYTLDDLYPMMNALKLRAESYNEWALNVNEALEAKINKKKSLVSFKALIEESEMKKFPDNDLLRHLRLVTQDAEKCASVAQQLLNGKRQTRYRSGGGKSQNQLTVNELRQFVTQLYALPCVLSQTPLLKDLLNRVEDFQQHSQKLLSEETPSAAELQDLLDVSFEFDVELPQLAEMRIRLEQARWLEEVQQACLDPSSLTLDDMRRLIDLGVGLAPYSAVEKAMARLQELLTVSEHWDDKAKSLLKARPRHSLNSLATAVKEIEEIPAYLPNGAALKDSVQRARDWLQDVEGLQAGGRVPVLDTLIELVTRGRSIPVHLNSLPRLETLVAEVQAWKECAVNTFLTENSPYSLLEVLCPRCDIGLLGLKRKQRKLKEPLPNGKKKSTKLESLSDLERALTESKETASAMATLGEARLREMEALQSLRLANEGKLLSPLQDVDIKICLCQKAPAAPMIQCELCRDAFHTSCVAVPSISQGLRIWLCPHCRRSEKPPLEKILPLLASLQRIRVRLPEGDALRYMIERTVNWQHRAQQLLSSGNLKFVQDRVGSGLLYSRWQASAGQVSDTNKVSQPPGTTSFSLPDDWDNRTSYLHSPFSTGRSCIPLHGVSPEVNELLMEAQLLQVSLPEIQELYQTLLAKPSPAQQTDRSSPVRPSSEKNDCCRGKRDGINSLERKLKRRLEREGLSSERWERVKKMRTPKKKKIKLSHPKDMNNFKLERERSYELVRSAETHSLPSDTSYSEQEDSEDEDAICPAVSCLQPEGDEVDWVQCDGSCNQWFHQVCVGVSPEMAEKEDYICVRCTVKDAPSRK", "experiment": "Optimization screen for KDM5B Histone Demethylases FDH coupled qHTS against the LOPAC library (AID 1347166); note: potency is the fitted concentration of half-maximal effect", "in_short": "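KDM5BDeltaAP (200nM final) preincubated 10 min with compound, then 12.5uM H3K4Me3, 25uM a-ketoglutarate, ascorbate, Fe(II), NAD+ and FDH added; 50mM HEPES pH 7.5, 0.01% Tween-20. NADH fluorescence (340/450 nm) change over 30 min, room temperature.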"}, "[2]": {"experiment": "Vero cells viability qHTS for Zika virus inhibitors (AID 1347167)", "in_short": "(§1)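 Compounds were tested in concentration series on cells grown in DMEM containing 4% FBS. After 24 to 48 hours, cellular ATP was measured by luminescence with CellTiter Glo.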"}, "[3]": {"experiment": "HepG2 cells viability qHTS for Zika virus inhibitors (AID 1347168)", "in_short": "as §1"}},
  "note": "Inconclusive results are not listed. A call without a number means that no potency is given here. Calls of active or inactive are those of the source. Calls come from the whole dose curve; as a rule, active = well fitted curve in the direction sought with a large enough effect; inconclusive = small, poorly fitted or top-dose-only effect, or another doubt; inactive = no such curve, though single readings can be large; an effect the other way counts as inactive or inconclusive.",
  "data": [
    {"smiles": "O=C1C=CC(=O)C=C1", "values": [
      {"measurement": "Potency", "setting": "[1]", "result": "inactive"}
    ]},
    {"smiles": "COc1ccc(CNC(=O)/C=C/c2ccc3[nH]cc(CCN(C)C)c3c2)cc1", "values": [
      {"measurement": "Potency", "setting": "[1]", "result": "inactive"}
    ]},
    {"smiles": "NC(N)=NOCC[C@H](N)C(=O)O", "values": [
      {"measurement": "Potency", "setting": "[1]", "result": "inactive"}
    ]},
    {"smiles": "NCCCP(=O)(O)O", "values": [
      {"measurement": "Potency", "setting": "[1]", "result": "inactive"}
    ]},
    {"smiles": "Ic1ccccc1CNC1C2CCN(CC2)C1C(c1ccccc1)c1ccccc1", "note": "(centres undefined)", "values": [
      {"measurement": "Potency", "setting": "[1]", "result": "inactive"}
    ]},
    {"smiles": "N[C@@]1(C(=O)O)CC[C@@H](C(=O)O)C1", "values": [
      {"measurement": "Potency", "setting": "[1]", "result": "inactive"}
    ]},
    {"smiles": "CCCN(CCC)C1CCc2cccc(O)c2C1", "note": "(centres undefined)", "values": [
      {"measurement": "Potency", "setting": "[1]", "result": "inactive"}
    ]},
    {"smiles": "NCC(CP(=O)(O)O)c1ccc(Cl)cc1", "note": "(centres undefined)", "values": [
      {"measurement": "Potency", "setting": "[1]", "result": "inactive"}
    ]},
    {"smiles": "C[N+]1(C)CCOC(O)(c2ccc(-c3ccc(C4(O)C[N+](C)(C)CCO4)cc3)cc2)C1", "note": "(centres undefined)", "values": [
      {"measurement": "Potency", "setting": "[1]", "result": "inactive"}
    ]},
    {"smiles": "NC(=O)c1cc(N2CC2)c([N+](=O)[O-])cc1[N+](=O)[O-]", "values": [
      {"measurement": "Potency", "setting": "[1]", "result": "inactive"}
    ]},
    {"smiles": "O=[N+]([O-])c1ccc2nc(N3CCNCC3)ccc2c1", "values": [
      {"measurement": "Potency", "setting": "[1]", "result": "inactive"}
    ]},
    {"smiles": "N[C@@H](CCl)C(=O)O", "values": [
      {"measurement": "Potency", "setting": "[1]", "result": "inactive"}
    ]},
    {"smiles": "COc1cc(CC(C)N)c(OC)cc1I", "note": "(centres undefined)", "values": [
      {"measurement": "Potency", "setting": "[1]", "result": "inactive"}
    ]},
    {"smiles": "CN1CC[C@@]2(C)c3cc(O)ccc3N(C)C12", "note": "(some centres undefined)", "values": [
      {"measurement": "Potency", "setting": "[1]", "result": "2510 nM (active)"}
    ]},
    {"smiles": "COc1ccc(OC)c(C(O)C(C)N)c1", "note": "(centres undefined)", "values": [
      {"measurement": "Potency", "setting": "[1]", "result": "inactive"}
    ]},
    {"smiles": "N[C@@H](Cn1oc(=O)[nH]c1=O)C(=O)O", "values": [
      {"measurement": "Potency", "setting": "[1]", "result": "inactive"}
    ]},
    {"smiles": "CO[C@H]1CC=C2CCN3CCC4=C(CC(=O)OC4)[C@]23C1", "values": [
      {"measurement": "Potency", "setting": "[1]", "result": "inactive"}
    ]},
    {"smiles": "C=CCN1C[C@@H](C)N([C@H](c2ccc(C(=O)N(CC)CC)cc2)c2cccc(OC)c2)C[C@@H]1C", "values": [
      {"measurement": "Potency", "setting": "[1]", "result": "inactive"}
    ]},
    {"smiles": "CCNC(=O)[C@H]1O[C@@H](n2cnc3c(N)ncnc32)[C@H](O)[C@@H]1O", "values": [
      {"measurement": "Potency", "setting": "[1]", "result": "inactive"}
    ]},
    {"smiles": "CC(C)(O)[C@@H]1C2OC(=O)[C@@H]1[C@]1(O)C[C@H]3O[C@]34C(=O)O[C@H]2[C@]14C", "note": "(tested in a mixture with another compound)", "values": [
      {"measurement": "Potency", "setting": "[1]", "result": "inactive"}
    ]},
    {"smiles": "CC(=O)NBr", "values": [
      {"measurement": "Potency", "setting": "[1]", "result": "inactive"}
    ]},
    {"smiles": "CC(N)Cc1c[nH]c2ccc(O)cc12", "note": "(centres undefined)", "values": [
      {"measurement": "Potency", "setting": "[1]", "result": "inactive"}
    ]},
    {"smiles": "C[N+](C)(C)CC#CCOC(=O)Nc1cccc(Cl)c1", "values": [
      {"measurement": "Potency", "setting": "[1]", "result": "inactive"}
    ]},
    {"smiles": "COc1ccc2[nH]c3c(c2c1)CCNC3", "values": [
      {"measurement": "Potency", "setting": "[1]", "result": "inactive"}
    ]},
    {"smiles": "C=CCN1CC[C@]23c4c5ccc(O)c4O[C@@H]2/C(=N/N=C2\\CC[C@@]4(O)C6Cc7ccc(O)c8c7[C@@]4(CCN6CC=C)[C@@H]2O8)CC[C@@]3(O)C1C5", "values": [
      {"measurement": "Potency", "setting": "[1]", "result": "inactive"}
    ]},
    {"smiles": "C[N+]1(C)C2CCC1CC(OC(=O)c1c[nH]c3ccccc13)C2", "note": "(centres undefined)", "values": [
      {"measurement": "Potency", "setting": "[1]", "result": "inactive"}
    ]},
    {"smiles": "CCN1C[C@@]2(COC)C3[C@@H](OC)C4[C@@H]1C3([C@@H]1C[C@]3(O)[C@H](OC(=O)c5ccccc5)[C@@H]1[C@]4(OC(C)=O)[C@@H](O)[C@@H]3OC)[C@H](OC)C[C@H]2O", "values": [
      {"measurement": "Potency", "setting": "[1]", "result": "inactive"}
    ]},
    {"smiles": "CP(=O)(O)C1=CCNCC1", "values": [
      {"measurement": "Potency", "setting": "[1]", "result": "inactive"}
    ]},
    {"smiles": "C[N+](C)(C)CC#CCN1CCCC1=O", "values": [
      {"measurement": "Potency", "setting": "[1]", "result": "inactive"}
    ]},
    {"smiles": "NCCc1ccc(S(=O)(=O)F)cc1", "values": [
      {"measurement": "Potency", "setting": "[1]", "result": "inactive"}
    ]},
    {"smiles": "C[N+](C)(C)CCOC(=O)CBr", "values": [
      {"measurement": "Potency", "setting": "[1]", "result": "inactive"}
    ]},
    {"smiles": "CC(Cc1ccc(OCC(=O)O)cc1)NCC(O)c1cccc(Cl)c1", "note": "(centres undefined)", "values": [
      {"measurement": "Potency", "setting": "[1]", "result": "inactive"}
    ]},
    {"smiles": "OC1CCCCC1N1CCC(c2ccccc2)CC1", "note": "(centres undefined)", "values": [
      {"measurement": "Potency", "setting": "[1]", "result": "inactive"}
    ]},
    {"smiles": "CCCN1CC[C@@H]2c3cc(O)ccc3CC[C@@H]21", "values": [
      {"measurement": "Potency", "setting": "[1]", "result": "inactive"}
    ]},
    {"smiles": "CCCN1CCc2cc(O)cc3c2[C@H]1Cc1ccc(O)c(O)c1-3", "values": [
      {"measurement": "Potency", "setting": "[1]", "result": "inactive"}
    ]},
    {"smiles": "C#CCN[C@H](C)Cc1ccccc1", "values": [
      {"measurement": "Potency", "setting": "[1]", "result": "inactive"}
    ]},
    {"smiles": "COc1ccc2c(c1)c(CCN1CCOCC1)c(C)n2C(=O)c1cccc(Cl)c1Cl", "values": [
      {"measurement": "Potency", "setting": "[1]", "result": "inactive"}
    ]},
    {"smiles": "CC1(C(=O)O)C2CCC(O2)C1(C)C(=O)O", "note": "(centres undefined)", "values": [
      {"measurement": "Potency", "setting": "[1]", "result": "inactive"}
    ]},
    {"smiles": "C[N+]1(C)CCc2cc3c(cc2[C@H]1[C@@H]1OC(=O)c2c1ccc1c2OCO1)OCO3", "values": [
      {"measurement": "Potency", "setting": "[1]", "result": "inactive"}
    ]},
    {"smiles": "C/C(O)=C(\\C#N)C(=O)Nc1cc(Br)ccc1Br", "values": [
      {"measurement": "Potency", "setting": "[1]", "result": "inactive"}
    ]},
    {"smiles": "C[C@@H]1[C@@H]2Cc3ccc(O)cc3[C@@]1(C)CCN2CC1CC1", "values": [
      {"measurement": "outcome", "setting": "[2]", "result": "inactive"},
      {"measurement": "outcome", "setting": "[3]", "result": "inactive"}
    ]},
    {"smiles": "CC[C@H](C)[C@H]1O[C@]2(C=C[C@@H]1C)C[C@@H]1C[C@@H](C/C=C(\\C)[C@@H](O[C@H]3C[C@H](OC)[C@@H](O[C@H]4C[C@H](OC)[C@@H](O)[C@H](C)O4)[C@H](C)O3)[C@@H](C)/C=C/C=C3\\CO[C@@H]4[C@H](O)C(C)=C[C@@H](C(=O)O1)[C@]34O)O2", "values": [
      {"measurement": "outcome", "setting": "[2]", "result": "inactive"},
      {"measurement": "outcome", "setting": "[3]", "result": "inactive"}
    ]}
  ]
}
